Screening results as filed in PubChem.
F-actin modifier – modifiers of F-actin cytoskeleton organization, primary screen, imaging, HUVEC, phalloidin staining, high-content imaging; HUVEC TNFa F-actin phalloidin imaging; inhibition, % at 2 µM; 0.18% of 91,000 active; AID 836, 2007;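 active = inhibition above the batch mean plus 3 SD and confirmed as a hit by visual image inspection, cut at about 30% in these data, passing the limit was not always enough; inconclusive = above the inhibition threshold but rejected on visual inspection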
E-sel TNF inh – E-selectin induction blockers in HUVEC – imaging, immunofluorescence, high content, primary screen; HUVEC TNFa-induced E-selectin immunofluorescence; inhibition, % at 2 µM; 0.71% of 120,000 active; AID 1246, 2008;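 active = inhibition above the batch mean plus 3 SD, and confirmed as a hit on visual image review, cut at about 43% in these data; inconclusive = passes the inhibition cutoff but fails visual image review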;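 note: 0% = TNF-stimulated DMSO wells and 100% = unstimulated control wells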
VCAM1 TNFa inh – inhibitors of TNFa-induced VCAM1 expression, primary screen, imaging, HUVEC, TNFa stimulus, immunofluorescence; 0.48% of 95,000 active; HUVEC TNFa-induced VCAM-1 immunofluorescence, high-content imaging; inhibition, % at 2 µM;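 active = inhibition above the batch mean plus 3 SD, with images confirmed as a hit by eye, cut at about 37% in these data; inconclusive = inhibition above that limit but hit not confirmed in images; inactive = inhibition not above that limit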;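 note: 0% = TNF-stimulated DMSO wells and 100% = unstimulated control wells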
TNFa cytotox – cytotoxicity in TNFa-stimulated HUVEC, primary screen, cytotoxicity control for VCAM1 expression modulator project, imaging, Hoechst nuclei count; cell count reduction, % at 2 µM; 0.17% of 93,000 active; HUVEC TNFalpha-stimulated, Hoechst cell count;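 active = cell count reduction exceeding the screen mean by over 5 SD, scaled to untreated wells per plate, cut at about 78% in these data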;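 note: cells counted after 24 h of TNF alpha exposure following the 1 h pretreatment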
* hit, by the source's call; ? = inconclusive; . = no result shown. Most compounds without a hit are left out; they make up all but 1.1% or so of the library.

SMILES	F-actin modifier	E-sel TNF inh	VCAM1 TNFa inh	TNFa cytotox
CCc1cccc2c(C=C(C#N)C#N)cn(CC(=O)N3CCCCCC3)c12	4	3	-11	6
CCCCOC(=O)CCn1c(=S)oc2ccccc21	-55	66*	-5	0
O=C1CCCC(=O)N1c1ccc(NCCOCCO)c([N+](=O)[O-])c1	.	-6	.	.
CCc1ccc(NC(=O)C2CC=CCC2C(=O)O)cc1 (stereo not given)	10	20	16	35
Cn1c(=N)n(CC(O)c2ccco2)c2ccccc21 (stereo not given)	-26	.	-15	-8
O=C(CC1N=C(Cc2ccccc2)NNC1=O)N/N=C/c1ccc([N+](=O)[O-])cc1 (stereo not given)	.	-31	.	.
CCOc1ccc(-n2c(SCC(=O)Nc3nccs3)nc3c(c2=O)SCC3)cc1	.	-35	.	.
N#CC1=C(N)C(C#N)(C#N)[C@H](c2ccncc2)[C@H]2CN(C(=O)OCc3ccccc3)CC=C12	.	96*	.	.
O=C(Oc1ccc2ccc(=O)oc2c1)N1CCOCC1	-29	.	90*	79*
COc1ccc(C(C#N)N2CCCCCC2)cc1OC (stereo not given)	9	17	-2	-19
OCCN=C1CCCc2c1[nH]c1ccc(Br)cc21	-8	.	92*	45
OCCSc1nnc(Nc2ccccc2)s1	-35	.	29	78*
O=C(Nc1ccccc1N1CCCC1)c1ccc([N+](=O)[O-])cc1Cl	.	20	.	.
COc1ccccc1NC(=O)CSc1nnc(-c2ccc(NC(C)=O)cc2)n1C	0	67*	-8	-11
C=C1C(=O)[C@@]23[C@H](O)C[C@@H]4C(C)(C)CC[C@H](O)[C@@]4(C)[C@@H]2CC[C@@H]1[C@H]3O	.	58*	.	.
COc1ccc(-c2cc(C(F)(F)F)nc(S(=O)(=O)CCC(=O)N3CCOCC3)n2)cc1	-15	12	98*	20
CCOC(=O)C1CCCN(C(=O)c2cc(Nc3ccc(OC)cc3)nc3ccccc23)C1 (stereo not given)	4	18	3	-4
CCCn1c(SCC(=O)NCc2ccco2)nnc1C(C)C	27	-26	84*	82*
COc1cccc(CN2CCNC(=O)C2CC(=O)NCCc2nc(C)c(C)s2)c1OC (stereo not given)	.	-24	.	.
CCCCN(C(=O)NC(=O)Nc1cccc(C)c1C)S(C)(=O)=O	-73	.	90*	70
COc1ccc(S(=O)(=O)N/N=C(/C)c2cccc(NC(=O)c3ccccc3Cl)c2)cc1	-13	-10	-1	3
COCCNC(=O)C(c1ccc(F)cc1)N(CC1CCCO1)C(=O)CCC(=O)Nc1ccccn1 (stereo not given)	-1	69*	-14	-29
Cc1cc(C)nc(NS(=O)(=O)c2ccc(NC(=O)c3cccs3)cc2)n1	-9	2	-4	14
CCOc1ccc(C2=NNC(c3cccs3)=Nc3ccc(OC)cc32)cc1OCC	-20	-2	-1	-6
Cc1ccc(OCC(=O)Nc2ccc(Cl)cc2)c(-n2nc3ccccc3n2)c1	18	-33	-3	-10
SMILES	F-actin modifier	E-sel TNF inh	VCAM1 TNFa inh	TNFa cytotox
CCn1cc(C(=O)C(F)(F)F)c2ccccc21	5	4	-12	9
CCc1nnc(NC(=O)CSc2nnc(COc3ccccc3)n2-c2ccc(C)cc2)s1	90*	.	16	-10
N#Cc1c(N)nc(SCC(=O)NCc2ccc3c(c2)OCO3)c(C#N)c1-c1cccs1	60*	21	1	-17
COc1ccc(CCn2c(SCC(=O)Nc3cc(C)on3)nc3ccccc3c2=O)cc1OC	-24	.	38	87*
NC(=O)COC(=O)CCCc1c[nH]c2ccccc12	-56	.	94*	79*
Cc1ccc(C(=O)N(C)CC(=O)Nc2ccc(F)c(F)c2F)o1	.	10	.	.
CC(NCc1ccc2c(c1)OCO2)C(=O)NC1CCCc2ccccc21 (stereo not given)	7	1	.	95*
CCCn1c(CN2CCN(c3cccc(Cl)c3)CC2)nc2c1c(=O)n(C)c(=O)n2C	-10	62*	5	-20
CCCn1nnc(NC(=O)c2cccc(OCC(C)C)c2)n1	.	93*	.	.
O=C(CCC1CCCC1)N1CCC(N2CCCCCC2)CC1	.	5	.	.
Cc1noc(C)c1CCC(=O)N1CCCC(CCC(=O)NCc2ccccc2F)C1 (stereo not given)	.	-18	.	.
COC(=O)c1c(NC(=O)C2COc3ccccc3O2)sc2c1CCN(Cc1ccccc1)C2 (stereo not given)	.	63*	.	.
O=C(CSc1nc2ccccc2o1)Nc1cc(C(F)(F)F)ccc1N1CCOCC1	4	-15	4	-17
O=C(O)C1C2C=CC(C2)C1C(=O)NCCCc1ccccc1 (stereo not given)	.	68*	.	.
Cc1ccc(NC(=O)c2oc3c(c2C)C(=O)CC(C)(C)C3)cc1	-2	-28	97*	-3
O=c1c2c3c(sc2nc2n1CCCC2)CCCC3	-4	-60	-6	-6
